Measurements: PubChem BioAssay (NCATS)
Records with an inconclusive call do not appear. Calls of active or inactive are those of the source. Calls follow the shape of the dose curve; as a rule, active = well fitted curve in the direction sought with a large enough effect; inconclusive = small, poorly fitted or top-dose-only effect, or another doubt; inactive = no such curve, though single readings can be large; an effect the other way counts as inactive or inconclusive. Numbered stars: 1 amine (or outer) side, 2 acyl side, 3 side chain; on linkers, the order of the positions; unused ones are H or OH. Bridge positions count the residues as written; N and C are the ends. Square brackets hold non-standard residues; d marks the D form. Peptide text beside a SMILES is read from it. I, II: the chains in the order shown. Actinocin(9to1) = Cc1c2oc3c(C)ccc(C(=O)[*:1])c3nc-2c(C(=O)[*:2])c(N)c1=O; NMeV = CN[C@H](C(=O)O)C(C)C; Sar = CNCC(=O)O

How the values were obtained:
[1] = Primary qHTS for inhibitors of La Crosse Virus (LACV) - induced cell death in SH-SY5Y cells (AID 1508616);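 also: top concentration of the series differs between compounds; higher means more rescue of cells from virus-induced death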
Method in brief: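 SH-SY5Y cells (6000/well) plated 24 h, then given compounds by pin transfer and LACV at 0.01 MOI for 6 days at 37C. Viability measured by ATPLite luminescence, normalized to infected DMSO and uninfected DMSO.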

[2] = biological target: Calcium and integrin-binding protein 1 (Homo sapiens) (UniProt Q99828); assay: Primary qHTS for Identification of Calcium Integrin Binding Protein 1 (CIB1) Competitor (AID 1508620);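 also: GST tagged CIB1 binding a fluorescein labelled alphaIIb integrin peptide tracer; top concentration of the series differs between compounds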
Chain of Calcium and integrin-binding protein 1 (Homo sapiens) (Q99828 whole entry, looked up): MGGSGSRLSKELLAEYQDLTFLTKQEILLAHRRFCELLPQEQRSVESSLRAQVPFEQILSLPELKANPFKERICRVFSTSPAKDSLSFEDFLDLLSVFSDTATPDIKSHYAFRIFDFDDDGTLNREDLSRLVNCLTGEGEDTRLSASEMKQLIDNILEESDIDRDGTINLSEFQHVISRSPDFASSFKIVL
Method in brief: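 CIB1-GST (1 uM final) and compound incubated 15 min at room temperature before adding FITC-alphaIIb peptide tracer (100 nM final). Competition for binding read by fluorescence polarization (ex 480, em 540) after another 15 min at room temperature.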

[3] = Primary qHTS for small molecule stabilizers of the endoplasmic reticulum resident proteome: Secreted ER Calcium Modulated Protein (SERCaMP) assay (AID 1508630)
Method in brief: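 GLuc-SERCaMP-expressing SH-SY5Y cells, pretreated 16 h with compound, are challenged with thapsigargin to empty ER calcium stores; after 4 h, coelenterazine is added directly to the medium and luminescence is imaged.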

Measured: Potency

CC(=O)[C@H]1CC[C@H]2[C@@H]3C[C@H](C)C4=CC(=O)CC[C@]4(C)[C@H]3[C@@H](O)C[C@]12C
inactive: all assays above

CC(O)(P(=O)(O)O)P(=O)(O)O
inactive: all assays above

Cc1cc(O)c(C(C)C)cc1Cl
inactive: all assays above

Cc1c2oc3c(C)ccc(C(=O)N[C@@H]4C(=O)N[C@H](C(C)C)C(=O)N5CCC[C@H]5C(=O)N(C)CC(=O)N(C)[C@@H](C(C)C)C(=O)O[C@@H]4C)c3nc-2c(C(=O)N[C@@H]2C(=O)N[C@H](C(C)C)C(=O)N3CCC[C@H]3C(=O)N(C)CC(=O)N(C)[C@@H](C(C)C)C(=O)O[C@@H]2C)c(N)c1=O (I: T[dV]P[Sar][NMeV] / II: T[dV]P[Sar][NMeV]; ester I:1-I:C, II:1-II:C; linker I:N-II:N via Actinocin(9to1))
inactive: all assays above

Cc1onc(-c2c(Cl)cccc2Cl)c1C(=O)N[C@@H]1C(=O)N2[C@@H]1SC(C)(C)[C@@H]2C(=O)O
inactive: all assays above

CCC(=O)c1c(O)cc(O)cc1O
inactive: all assays above
